Results from PubChem BioAssay.
Activity calls are given as the source filed them.

assay: optical density change of DRC41 E. coli – strain DRC41, OD650, 24 h, E. coli filamentation project, primary screen (AID 1093);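 note: MC1000 strain lacking acrAB efflux and sulA so SOS filamentation is blocked; test concentration not given here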; conditions: E. coli DRC41 growth, higher = more signal, called active from +8 up or from −8 down

z-score, inactive:
COC(=O)[C@@]1(Cc2ccc(F)cc2)[C@H]2c3cc(C(=O)N(C)C)n(Cc4c(CO)[nH]cc(C)c4=O)c3C[C@H]2CN1C(=O)c1ccccc1 -0.893
CN(C)C(=O)[C@]1(CCS(=O)(=O)c2ccccc2)N=C(c2ccc(OCCCO)cc2)O[C@@H]1c1ccccc1 0.29
CC(C)OC(=O)CC(=O)CC(O)c1ccc([N+](=O)[O-])cc1 (stereo unspecified) -0.215
CCN(CC)c1ccc(N2CC=CC34O[C@@H]5/C=C\CCC(C)OC(=O)C5[C@H]3C(=O)N(C(C)CO)[C@@H]4C2=O)cc1 (stereo partly specified) 1.13
Cc1ccc(C(C)CC(O)C2C=CC3C(=O)N(c4ccccc4)C(=O)C3N2Nc2ccc(C#N)cc2)o1 (stereo unspecified) -0.0931
Cc1ccc(F)cc1S(=O)(=O)N[C@@H]1CCN(Cc2cccc3[nH]ccc23)C1 -0.833
O=C1C2C=CC(C(O)c3ccco3)N(Nc3ccccc3)C2C(=O)N1c1ccccc1 (stereo unspecified) -0.353
CCOC(=O)C1=CCC(c2ccco2)N(S(=O)(=O)c2ccc(C)cc2)C1 (stereo unspecified) 0.322
O=C(NCCN1CCOCC1)[C@@H]1c2ccccc2C(=O)N(Cc2ccccc2)[C@H]1c1ccc(CO)cc1 0.311
CCOC(=O)C1=C[C@@H](c2ccccc2)N(S(=O)(=O)c2ccc(C)cc2)[C@H]1c1ccccc1 0.6
COCCOC(=O)N1C(=O)[C@@]2(c3cc(C#Cc4ccc(OC)cc4)ccc31)[C@H](c1ccc(OCCO)cc1)N1[C@H](c3ccccc3)[C@H](c3ccccc3)OC(=O)[C@H]1[C@@H]2C(=O)Nc1nc2ccccc2s1 1.82
